# According to PubChem BioAssay AID1159580 (chemical genetic matrix, 2015):
# Values joined by “and” are separate entries in the source; they are usually repeats but may differ in a detail not shown here. Identical values can stand only once. About 2,000 (36%) of roughly 5,500 compounds were called active. About 18% were inconclusive and are not listed. Some of the results follow. Unmarked numbers belong to inactive results. No stated cut-off is given here; in the data, active means normalized growth mostly below about 0.91 (no sharp cut-off); inconclusive means no clear call, values can overlap the other calls; inactive means mostly above about 0.92.
# Test: chemical genetic growth profiling, strain panel (AID 1159580);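 further: tested at 20 µM; growth read once vehicle control cultures reached saturation at 30 °C; 1 = growth at the plate median or of vehicle wells; lower values mean less growth of the strain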
# Conditions: growth OD
# [1] = S. cerevisiae deletion strains, locus YDL101C, strain DUN1, hits give low values
# [2] = S. cerevisiae deletion strains, locus YGR052W, strain FMP48, hits give low values
# [3] = S. cerevisiae deletion strains, locus YHR030C, strain SLT2, hits give low values
# [4] = S. cerevisiae deletion strains, locus YHR079C, strain IRE1, hits give low values
# [5] = S. cerevisiae deletion strains, locus YHR082C, strain KSP1, hits give low values
# [6] = S. cerevisiae deletion strains, locus YJL095W, strain BCK1, hits give low values
# [7] = S. cerevisiae deletion strains, locus YJR066W, strain TOR1, hits give low values
# [8] = S. cerevisiae deletion strains, locus YKL203C, strain TOR2, hits give low values
# [9] = S. cerevisiae deletion strains, locus YLR113W, strain HOG1, hits give low values
# [10] = S. cerevisiae deletion strains, locus YNL207W, strain RIO2, hits give low values
# [11] = S. cerevisiae deletion strains, locus YOR119C, strain RIO1, hits give low values
# [12] = S. cerevisiae deletion strains, locus YOR231W, strain MKK1, hits give low values
# [13] = S. cerevisiae deletion strains, locus YPL256C, strain CLN2, hits give low values
# [14] = S. cerevisiae deletion strains, locus YBR229C, strain ROT2, hits give low values
# [15] = S. cerevisiae deletion strains, locus YEL061C, strain CIN8, hits give low values
# [16] = S. cerevisiae deletion strains, locus YGR078C, strain PAC10, hits give low values
# [17] = S. cerevisiae deletion strains, locus YHR087W, strain rtc3, hits give low values
# [18] = S. cerevisiae deletion strains, locus YJR043C, strain POL32, hits give low values
# [19] = S. cerevisiae deletion strains, locus YJR075W, strain HOC1, hits give low values
# [20] = S. cerevisiae deletion strains, locus YKL190W, strain CNB1, hits give low values
# [21] = S. cerevisiae deletion strains, locus YLR039C, strain RIC1, hits give low values
# [22] = S. cerevisiae deletion strains, locus YLR058C, strain SHM2 (second series), hits give low values
# [23] = S. cerevisiae deletion strains, locus YLR085C, strain ARP6, hits give low values
# [24] = S. cerevisiae deletion strains, locus YLR262C, strain YPT6, hits give low values
# [25] = S. cerevisiae deletion strains, locus YML094W, strain GIM5, hits give low values
# [26] = S. cerevisiae deletion strains, locus YMR219W, strain ESC1, hits give low values
# [27] = S. cerevisiae deletion strains, locus YMR263W, strain SAP30, hits give low values
# [28] = S. cerevisiae deletion strains, locus YNL153C, strain GIM3, hits give low values
# [29] = S. cerevisiae deletion strains, locus YNL298W, strain CLA4 (second series), hits give low values
# [30] = S. cerevisiae deletion strains, locus YNL322C, strain KRE1, hits give low values
# [31] = S. cerevisiae deletion strains, locus YNR030W, strain Alg12, hits give low values
# [32] = S. cerevisiae deletion strains, locus YOL006C, strain TOP1, hits give low values
# [33] = S. cerevisiae deletion strains, locus YPL055C, strain LGE1, hits give low values
# [34] = S. cerevisiae deletion strains, locus YPL241C, strain CIN2, hits give low values
# [35] = S. cerevisiae deletion strains, locus YPR135W, strain CTF4, hits give low values
structure (smiles),measurement,setting,value
COc1ccc(Nc2nc(NC(=O)Nc3ccc(Cl)cc3)n[nH]2)cc1,normalized growth,"S. cerevisiae deletion strains, locus YAR019C, strain CDC15, hits give low values",0.996
same,normalized growth,"S. cerevisiae deletion strains, locus YBL105C, strain PKC1, hits give low values",0.994
same,normalized growth,"S. cerevisiae deletion strains, locus YBR135W, strain CKS1, hits give low values",1
same,normalized growth,"S. cerevisiae deletion strains, locus YBR136W, strain MEC1, hits give low values",0.992
same,normalized growth,"S. cerevisiae deletion strains, locus YBR160W, strain CDC28, hits give low values",1
same,normalized growth,"S. cerevisiae deletion strains, locus YDL017W, strain CDC7, hits give low values",1
same,normalized growth,"S. cerevisiae deletion strains, locus YDL028C, strain MPS1, hits give low values",0.986
same,normalized growth,[1],1
same,normalized growth,"S. cerevisiae deletion strains, locus YDL108W, strain KIN28, hits give low values",0.982
same,normalized growth,"S. cerevisiae deletion strains, locus YDL132W, strain cdc53, hits give low values",0.99
same,normalized growth,"S. cerevisiae deletion strains, locus YDL214C, strain PRR2, hits give low values",0.867
same,normalized growth,"S. cerevisiae deletion strains, locus YDR052C, strain DBF4, hits give low values",1
same,normalized growth,"S. cerevisiae deletion strains, locus YDR054C, strain cdc34, hits give low values",1
same,normalized growth,"S. cerevisiae deletion strains, locus YDR226W, strain ADK1, hits give low values",0.994
same,normalized growth,"S. cerevisiae deletion strains, locus YDR477W, strain SNF1, hits give low values",0.809
same,normalized growth,"S. cerevisiae deletion strains, locus YER123W, strain YCK3, hits give low values",0.715
same,normalized growth,"S. cerevisiae deletion strains, locus YER133W, strain GLC7, hits give low values",0.757
same,normalized growth,"S. cerevisiae deletion strains, locus YFL009W, strain cdc4, hits give low values",0.994
same,normalized growth,"S. cerevisiae deletion strains, locus YFL029C, strain CAK1, hits give low values",0.998
same,normalized growth,"S. cerevisiae deletion strains, locus YFR003C, strain YPI1, hits give low values",0.996
same,normalized growth,"S. cerevisiae deletion strains, locus YFR019W, strain FAB1, hits give low values",0.866
same,normalized growth,"S. cerevisiae deletion strains, locus YFR028C, strain CDC14, hits give low values",0.988
same,normalized growth,"S. cerevisiae deletion strains, locus YGR040W, strain KSS1, hits give low values",0.789
same,normalized growth,[2],0.788
same,normalized growth,"S. cerevisiae deletion strains, locus YGR092W, strain DBF2, hits give low values",0.793
same,normalized growth,[3],0.887
same,normalized growth,[4],0.893
same,normalized growth,[5],0.868
same,normalized growth,"S. cerevisiae deletion strains, locus YHR205W, strain SCH9, hits give low values",0.842
same,normalized growth,"S. cerevisiae deletion strains, locus YIL147C, strain SLN1, hits give low values",0.979
same,normalized growth,[6],0.861
same,normalized growth,"S. cerevisiae deletion strains, locus YJL128C, strain PBS2, hits give low values",0.957
same,normalized growth,"S. cerevisiae deletion strains, locus YJL157C, strain FAR1, hits give low values",0.88
same,normalized growth,"S. cerevisiae deletion strains, locus YJR016C, strain ILV3, hits give low values",0.991
same,normalized growth,"S. cerevisiae deletion strains, locus YJR066W, strain TOR1 (second series), hits give low values",0.758
same,normalized growth,[7],0.929
same,normalized growth,"S. cerevisiae deletion strains, locus YKL048C, strain ELM1, hits give low values",0.854
same,normalized growth,"S. cerevisiae deletion strains, locus YKL067W, strain YNK1, hits give low values",0.876
same,normalized growth,"S. cerevisiae deletion strains, locus YKL101W, strain HSL1, hits give low values",0.83
same,normalized growth,"S. cerevisiae deletion strains, locus YKL193C, strain SDS22, hits give low values",0.991
same,normalized growth,[8],0.892
same,normalized growth,[9],0.813 (active)
same,normalized growth,"S. cerevisiae deletion strains, locus YLR133W, strain CKI1, hits give low values",0.795
same,normalized growth,"S. cerevisiae deletion strains, locus YLR403W, strain SFP1, hits give low values",0.742
same,normalized growth,"S. cerevisiae deletion strains, locus YML070W, strain DAK1, hits give low values",0.846
same,normalized growth,"S. cerevisiae deletion strains, locus YMR001C, strain CDC5, hits give low values",1
same,normalized growth,"S. cerevisiae deletion strains, locus YMR205C, strain PFK2 (second series), hits give low values",0.782
same,normalized growth,"S. cerevisiae deletion strains, locus YMR277W, strain FCP1, hits give low values",0.991
same,normalized growth,"S. cerevisiae deletion strains, locus YNL006W, strain LST8, hits give low values",1.02
same,normalized growth,"S. cerevisiae deletion strains, locus YNL020C, strain ARK1, hits give low values",0.811
same,normalized growth,"S. cerevisiae deletion strains, locus YNL161W, strain CBK1, hits give low values",0.998
same,normalized growth,"S. cerevisiae deletion strains, locus YNL183C, strain NPR1, hits give low values",0.763
same,normalized growth,[10],0.992
same,normalized growth,"S. cerevisiae deletion strains, locus YNL222W, strain SSU72, hits give low values",0.993
same,normalized growth,"S. cerevisiae deletion strains, locus YNL307C, strain MCK1 (second series), hits give low values",0.832
same,normalized growth,"S. cerevisiae deletion strains, locus YOL078W, strain AVO1, hits give low values",0.991
same,normalized growth,"S. cerevisiae deletion strains, locus YOL136C, strain PFK27, hits give low values",0.848
same,normalized growth,"S. cerevisiae deletion strains, locus YOR061W, strain CKA2, hits give low values",0.741
same,normalized growth,[11],0.853
same,normalized growth,[12],0.94
same,normalized growth,"S. cerevisiae deletion strains, locus YOR329C, strain SCD5, hits give low values",1
same,normalized growth,"S. cerevisiae deletion strains, locus YPL031C, strain PHO85, hits give low values",0.749
same,normalized growth,"S. cerevisiae deletion strains, locus YPL153C, strain RAD53, hits give low values",0.756
same,normalized growth,"S. cerevisiae deletion strains, locus YPL204W, strain HRR25, hits give low values",0.795
same,normalized growth,"S. cerevisiae deletion strains, locus YPL209C, strain IPL1, hits give low values",0.996
same,normalized growth,[13],0.797 (active)
same,normalized growth,"S. cerevisiae deletion strains, locus YPR025C, strain CCL1, hits give low values",0.99
same,normalized growth,"S. cerevisiae deletion strains, locus YPR106W, strain ISR1, hits give low values",0.991
same,normalized growth,"S. cerevisiae deletion strains, locus YPR111W, strain DBF20, hits give low values",0.981
same,normalized growth,"S. cerevisiae deletion strains, strain NNK1, hits give low values",0.99
same,normalized growth,"S. cerevisiae deletion strains, strain TSCII, hits give low values",1
Cc1cc(Cl)ccc1Oc1ccc(N)cn1,normalized growth,"S. cerevisiae deletion strains, locus YAL013W, strain DEP1, hits give low values",0.989
same,normalized growth,[14],0.977
same,normalized growth,[1],0.971
same,normalized growth,"S. cerevisiae deletion strains, locus YDR150W, strain NUM1, hits give low values",0.898
same,normalized growth,[15],0.993
same,normalized growth,[16],0.984
same,normalized growth,[3],0.486 (active)
same,normalized growth,[17],0.989
same,normalized growth,[18],0.977
same,normalized growth,[19],0.952
same,normalized growth,[20],0.928 (active)
same,normalized growth,[21],0.541 (active)
same,normalized growth,[22],0.986
same,normalized growth,[23],0.602 (active)
same,normalized growth,[24],0.544 (active)
same,normalized growth,[25],0.878
same,normalized growth,[26],0.992
same,normalized growth,[27],0.92
same,normalized growth,"S. cerevisiae deletion strains, locus YNL128W, strain TEP1, hits give low values",1
same,normalized growth,[28],0.99
same,normalized growth,[29],0.891
same,normalized growth,[30],1.01
same,normalized growth,[31],0.981
same,normalized growth,[32],0.938
same,normalized growth,[33],0.889
same,normalized growth,[34],0.917
same,normalized growth,[35],0.602 (active)
same,normalized growth,"S. cerevisiae strains, strain wild type, hits give low values",0.953
Nc1ccc(Oc2ccc(Cl)cc2C2CCCCC2)nc1,normalized growth,[14],0.821 (active)
same,normalized growth,[1],0.897 (active)
same,normalized growth,[15],0.845 (active)
same,normalized growth,[2],0.796
same,normalized growth,[16],0.855 (active)
same,normalized growth,[3],0.181 (active) and 0.708 (active)
same,normalized growth,[4],0.794 (active)
same,normalized growth,[5],0.766 (active)
same,normalized growth,[17],0.702 (active)
same,normalized growth,[6],0.849
same,normalized growth,[18],0.852 (active)
same,normalized growth,[7],0.787 (active)
same,normalized growth,[19],0.689 (active)
same,normalized growth,"S. cerevisiae deletion strains, locus YKL171W, strain NNK1, hits give low values",0.889
same,normalized growth,[20],0.658 (active)
same,normalized growth,[8],0.92
same,normalized growth,[21],0.386 (active)
same,normalized growth,[22],0.915 (active)
same,normalized growth,[23],0.451 (active)
same,normalized growth,[9],0.705
same,normalized growth,[24],0.355 (active)
same,normalized growth,[25],0.636 (active)
same,normalized growth,[26],0.935 (active)
same,normalized growth,[27],0.824 (active)
same,normalized growth,"S. cerevisiae deletion strains, locus YMR307W, strain GAS1, hits give low values",0.162 (active)
same,normalized growth,[28],0.905 (active)
same,normalized growth,[10],0.918
same,normalized growth,[29],0.528 (active)
same,normalized growth,[30],0.945
same,normalized growth,[31],0.601 (active)
same,normalized growth,[32],0.728 (active)
same,normalized growth,[11],0.879
same,normalized growth,[12],0.941
same,normalized growth,[33],0.745 (active)
same,normalized growth,[34],0.675 (active)
same,normalized growth,[13],0.748 (active)
same,normalized growth,[35],0.365 (active)
